# Inconclusive results are not listed. Entries that show only a call come without a potency. Calls of active or inactive are those of the source. Calls follow the shape of the dose curve; as a rule, active = well fitted curve in the direction sought with a large enough effect; inconclusive = small, poorly fitted or top-dose-only effect, or another doubt; inactive = no such curve, though single readings can be large; an effect the other way counts as inactive or inconclusive.
# How the values were obtained:
# [1] = molecular target: Calcium and integrin-binding protein 1 (Homo sapiens) (UniProt Q99828); assay: Primary qHTS for Identification of Calcium Integrin Binding Protein 1 (CIB1) Competitor (AID 1508620);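 also: GST tagged CIB1 binding a fluorescein labelled alphaIIb integrin peptide tracer; top concentration of the series differs between compounds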
# How it was run: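 CIB1-GST (1 uM final) and compound incubated 15 min at room temperature before adding FITC-alphaIIb peptide tracer (100 nM final). Competition for binding read by fluorescence polarization (ex 480, em 540) after another 15 min at room temperature.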
# [2] = Primary qHTS for inhibitors of nuclear receptor binding SET domain protein 2 (NSD2) in an isogenic RCH-ACV NSD2 p.E1099K mutant (9B) (AID 1645876); also: nearly all actives have a fitted effect of over 70% in size; also: potency is read from the fitted curve at half-maximal effect
# [3] = Primary qHTS for inhibitors of nuclear receptor binding SET domain protein 2 (NSD2) in an RCH-ACV wild type WT cells (2C) (AID 1645877); also: nearly all actives have a fitted effect of over 70% in size; also: potency is read from the fitted curve at half-maximal effect
# Sequence of Calcium and integrin-binding protein 1 (Homo sapiens) (Q99828 whole entry, looked up): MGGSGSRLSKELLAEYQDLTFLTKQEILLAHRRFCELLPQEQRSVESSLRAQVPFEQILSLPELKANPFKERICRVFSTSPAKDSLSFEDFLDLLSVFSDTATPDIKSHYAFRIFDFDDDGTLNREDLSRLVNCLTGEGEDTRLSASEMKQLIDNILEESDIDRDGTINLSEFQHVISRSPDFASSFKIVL
smiles,measurement,setting,value
Cc1ncc([N+](=O)[O-])n1C[C@H](O)CN1CCOCC1,Potency,[1],inactive
same,Potency,[2],inactive
same,Potency,[3],inactive
CC1(C)OC(=O)C=C[C@@]2(C)C1CC(=O)[C@]1(C)C2CC[C@@]2(C)[C@H](c3ccoc3)OC(=O)[C@H]3O[C@]321 (some centres undefined),Potency,[1],inactive
same,Potency,[2],inactive
same,Potency,[3],inactive
CCC(C)/C=C(C)/C=C/C1=CC2=C(Cl)C(=O)C(C)(OC(C)=O)C(=O)C2=CN1C(CCCN=C(N)N)C(=O)O (centres undefined),Potency,[1],inactive
same,Potency,[2],inactive
same,Potency,[3],inactive
C=C1CCc2occ(C)c2[C@H]2[C@H]1[C@@]13O[C@@]1(C[C@@H](C)[C@H]3OC(C)=O)[C@H]1O[C@@]21C,Potency,[1],inactive
same,Potency,[2],inactive
same,Potency,[3],inactive
CC(CCc1ccc(O)cc1)O[C@@H]1O[C@H](CO[C@@H]2OC(CO)[C@H](O)[C@H]2O)[C@@H](O)[C@H](O)[C@H]1O (some centres undefined),Potency,[1],inactive
same,Potency,[2],inactive
same,Potency,[3],inactive
C=C(C(=O)O)[C@@H]1CC[C@H](C)[C@@H]2CC(=O)C(C)=C2C1,Potency,[1],inactive
same,Potency,[2],inactive
same,Potency,[3],inactive
C/C=C/C1OC2=C(C(=O)OC2(C)O)C(O)C1O (centres undefined),Potency,[1],inactive
same,Potency,[2],inactive
same,Potency,[3],inactive
CCC(C)C(=O)O[C@H]1C[C@](C)(O)[C@]23OC(C)(C)[C@H](C[C@H](OC(=O)c4ccccc4)[C@]2(COC(C)=O)[C@H]1OC(=O)C(C)CC)[C@H]3OC(C)=O (some centres undefined),Potency,[1],inactive
same,Potency,[2],inactive
same,Potency,[3],inactive
CC(C)CC(c1c(O)c(C=O)c(O)c(C=O)c1O)C1CCC(C)(O)C2CC(C(C)(C)O)CCC12C (centres undefined),Potency,[1],inactive
same,Potency,[2],inactive
same,Potency,[3],inactive
COc1cncc(C#Cc2ccccn2)c1,Potency,[1],inactive
same,Potency,[2],inactive
same,Potency,[3],inactive
CNc1nc(Cc2ccccc2)nc2c1CCNC[C@@H]2C,Potency,[1],inactive
same,Potency,[2],inactive
same,Potency,[3],inactive
C=CC(C)(O)C1CC2C3(C)CCCC(C)(C)C3C(O)C(O)C2(C)O1 (centres undefined),Potency,[1],inactive
same,Potency,[2],inactive
same,Potency,[3],inactive
Cc1occc(=O)c1O[C@@H]1O[C@H](CO[C@@H]2OC[C@](O)(CO)[C@H]2O)[C@@H](O)[C@H](O)[C@H]1O,Potency,[1],inactive
same,Potency,[2],inactive
same,Potency,[3],inactive
CC1(C)CC[C@]2(C(=O)O[C@@H]3O[C@H](CO)[C@@H](O)[C@H](O)[C@H]3O)CC[C@]3(C)C(=CCC4[C@@]5(C)CC[C@H](O[C@@H]6O[C@H](C(=O)O)[C@@H](O[C@@H]7O[C@H](CO)[C@@H](O)[C@H](O)[C@H]7O)[C@H](O)[C@H]6O)C(C)(C)C5CC[C@]43C)C2C1 (some centres undefined),Potency,[1],inactive
same,outcome,[2],inactive [at 9.23 µM]
same,"activity change, negative = cell killing",[3],2.22% [at 9.23 µM] (inactive)
CC1=C2CC(=O)C(C)CC/C=C(\C)CC2(O)OC1=O (centres undefined),Potency,[1],inactive
same,Potency,[2],inactive
same,Potency,[3],inactive
CC1OC(OC2C(OC3C(O[C@H]4CC[C@@]5(C)C(CC[C@]6(C)C5C(=O)CC5=C7CC(C)(C)CC(O)[C@]7(C)CC[C@]56C)C4(C)C)OC(C(=O)O)C(O)C3O)OCC(O)C2O)C(O)C(O)C1O (some centres undefined),Potency,[1],inactive
same,outcome,[2],inactive [at 9.23 µM]
same,outcome,[3],inactive [at 9.23 µM]
Nc1nc2c(nc(Sc3ccc(Cl)cc3)n2[C@@H]2O[C@@H]3COP(=O)(O)O[C@H]3[C@H]2O)c(=O)[nH]1,Potency,[1],inactive
same,Potency,[2],inactive
same,Potency,[3],inactive
CC1=C2C[C@@]3(C)[C@@H](CCC[C@@H]3C)C[C@@]2(O)OC1=O,Potency,[1],inactive
same,Potency,[2],inactive
same,Potency,[3],inactive
CCCCCOC(=O)Nc1nc(=O)n(C2O[C@H](C)[C@@H](O)[C@H]2O)cc1F (some centres undefined),Potency,[1],inactive
same,Potency,[2],inactive
same,Potency,[3],inactive
COc1cc(/C=C/CO[C@@H]2O[C@H](CO)[C@@H](O)[C@H](O)[C@H]2O)cc(OC)c1O[C@@H]1O[C@H](CO)[C@@H](O)[C@H](O)[C@H]1O,Potency,[1],inactive
same,Potency,[2],inactive
same,Potency,[3],inactive
CC1C2=CC(=O)OC2(O)CC2C1CCC1C(C)(C)CCC(O)C21C (centres undefined),Potency,[1],inactive
same,Potency,[2],14.2 µM (active)
same,Potency,[3],8.98 µM (active)
CC1=CC(=O)C(=C(C)C)CC2C(C)(O)CCC12O (centres undefined),Potency,[1],inactive
same,Potency,[2],inactive
same,Potency,[3],inactive
COC(=O)C1(C)CCCC2(C)c3ccc(C(C)C)cc3C(O)C(O)C12 (centres undefined),Potency,[1],inactive
same,Potency,[2],inactive
same,Potency,[3],inactive
COc1ccc(C(=O)CC(=O)O)c2c1C=CC(C)(C)O2,Potency,[1],inactive
same,Potency,[2],inactive
same,Potency,[3],inactive
O=C(O)C1(c2ccc(-c3ccc(Cl)c(Cl)c3)c(F)c2)CC1,Potency,[1],inactive
same,Potency,[2],inactive
same,Potency,[3],inactive
OC[C@H]1O[C@@H](O[C@H]2[C@H](O)[C@@H](CO)O[C@@H](OCc3ccccc3)[C@@H]2O[C@@H]2OC[C@](O)(CO)[C@H]2O)[C@H](O)[C@@H](O)[C@@H]1O,Potency,[1],inactive
same,Potency,[2],inactive
same,Potency,[3],inactive
C[C@@H]1O[C@@H](O[C@H]2[C@@H]3C=CO[C@@H](O[C@@H]4O[C@H](CO)[C@@H](O)[C@H](O)[C@H]4O)[C@@H]3[C@@]3(CO)O[C@@H]23)[C@H](O)[C@H](OC(=O)/C=C/c2ccc(O)c(O)c2)[C@H]1O,Potency,[1],inactive
same,Potency,[2],inactive
same,Potency,[3],inactive
CC1(C(=O)O)CC[C@]2(C(=O)OC3OC(CO)C(O)C(O)C3O)CC[C@]3(C)C(=CCC4[C@@]5(C)CC[C@H](OC6OCC(O)C(O)C6OC6OC(CO)C(O)C(O)C6O)C(C)(C)C5CC[C@]43C)C2C1 (some centres undefined),Potency,[1],inactive
same,"activity change, negative = viability loss",[2],-7.26% [at 9.23 µM] (inactive)
same,"activity change, negative = cell killing",[3],-0.731% [at 9.23 µM] (inactive)
CC1C2=CC(=O)OC2(O)CC2C1C(O)CC1C(C)(CO)CCCC21C (centres undefined),Potency,[1],inactive
same,Potency,[2],inactive
same,Potency,[3],inactive
COc1ccc(/C=C/C(=O)O[C@@H]2[C@@H](O[C@@H]3O[C@H](CO)[C@@H](O)[C@H](O)[C@H]3O)[C@@H](O)[C@H](O[C@H]3C4C=CO[C@@H](O[C@@H]5O[C@H](CO)[C@@H](O)[C@H](O)[C@H]5O)C4[C@@]4(CO)O[C@@H]34)O[C@H]2C)cc1 (some centres undefined),Potency,[1],inactive
same,"activity change, negative = viability loss",[2],-15.4% [at 9.23 µM] (inactive)
same,"activity change, negative = cell killing",[3],-20.7% [at 9.23 µM] (inactive)
CCN(CCN(C)C)C(=O)CNCc1cc(C(N)=O)ccn1,Potency,[1],inactive
same,Potency,[2],inactive
same,Potency,[3],inactive
C/C(=C\CO)CC/C=C(\C)C(=O)O[C@@H]1O[C@H](CO)[C@@H](O)[C@H](O)[C@H]1O,Potency,[1],inactive
same,Potency,[2],inactive
same,Potency,[3],inactive
COc1cc(C2Oc3c(OC)cc(/C=C/C(=O)OC4CC(O)(C(=O)O)CC(O)C4O)cc3C2CO)ccc1O (centres undefined),Potency,[1],inactive
same,Potency,[2],inactive
same,Potency,[3],inactive
CC1(C)CC[C@]2(C(=O)O[C@@H]3O[C@H](CO)[C@@H](O)[C@H](O)[C@H]3O)CC[C@]3(C)C(=CCC4[C@@]5(C)CC[C@H](O[C@@H]6O[C@H](C(=O)O)[C@@H](O[C@@H]7O[C@H](CO)[C@@H](O)[C@H](O)[C@H]7O)[C@H](O)[C@H]6O[C@@H]6O[C@H](CO)[C@@H](O)[C@H](O)[C@H]6O)C(C)(C)C5CC[C@]43C)C2C1 (some centres undefined),Potency,[1],inactive
same,"activity change, negative = viability loss",[2],4.56% [at 9.23 µM] (inactive)
same,"activity change, negative = cell killing",[3],4.58% [at 9.23 µM] (inactive)
COC1OC(OC)C(O)(CCC2(C)C(C)CCC3(C)C2CC(O)C(O)C32CO2)C1O (centres undefined),Potency,[1],inactive
same,Potency,[2],inactive
same,Potency,[3],inactive
COc1ccc([C@H]2OC[C@H]3[C@@H]2CO[C@@H]3c2ccc(O[C@@H]3O[C@H](CO)C(O)[C@H](O)[C@H]3O)c(OC)c2)cc1OC (some centres undefined),Potency,[1],inactive
same,Potency,[2],inactive
same,Potency,[3],inactive
C=C1C[C@H](O)[C@@H](O)[C@@]2(C)C1[C@@H](O)[C@H]1OC(=O)C3[C@@H](C)[C@@H](O)[C@H](O)C2[C@]31C (some centres undefined),Potency,[1],inactive
same,Potency,[2],inactive
same,Potency,[3],inactive
C=C1C2CCC3C(CCC4[C@@]3(C)CCC[C@@]4(C)C(=O)O)(C2)[C@@H]1OC(=O)/C(C)=C\C (some centres undefined),Potency,[1],inactive
same,Potency,[2],inactive
same,Potency,[3],inactive
CC1=COC(OC2OC(CO)C(O)C(O)C2O)C2C(CO)CC(OC(=O)/C=C/c3ccc(O)cc3)C12 (centres undefined),Potency,[1],inactive
same,Potency,[2],inactive
same,Potency,[3],inactive
CC(C)[C@@H](C(=O)O)N1Cc2c(cc(O)c3c2O[C@]2(C3)[C@H](C)CCC3C(C)(C)[C@H](O)[C@H](O)C[C@@]32C)C1=O (some centres undefined),Potency,[1],inactive
same,Potency,[2],inactive
same,Potency,[3],inactive
CC(=O)OCC1=C[C@@H]2OC(=O)C3=CO[C@@H](O[C@@H]4O[C@H](CO)[C@@H](O)[C@H](O)[C@H]4O)[C@H]1[C@@H]32,Potency,[1],inactive
same,Potency,[2],inactive
same,Potency,[3],inactive
C[C@@H]1O[C@@H](O[C@@H]2[C@@H](O)[C@H](O[C@@H]3[C@@H](O)[C@@H](O)[C@H](O[C@H]4[C@H](OC(=O)[C@]56CCC(C)(C)C[C@H]5C5=CCC7[C@@]8(C)C[C@H](O)[C@H](O[C@@H]9O[C@H](C(=O)O)[C@@H](O)[C@H](O)[C@H]9O)[C@@](C)(CO)C8[C@H](O)C[C@@]7(C)[C@]5(C)C[C@H]6O)O[C@@H](CO)[C@@H]4O)O[C@H]3C)OC[C@H]2O)[C@H](O)[C@H](O)[C@H]1O (some centres undefined),"activity change, negative = inhibition",[1],0.349% [at 12.4 µM] (inactive)
same,"activity change, negative = viability loss",[2],-3.74% [at 9.23 µM] (inactive)
same,"activity change, negative = cell killing",[3],-10.6% [at 9.23 µM] (inactive)
C[C@@]12CC3(S(=O)(=O)O)OC(O1)[C@]1(COC(=O)c4ccccc4)[C@H]3C[C@]21O[C@@H]1O[C@H](CO)[C@@H](O)[C@H](O)[C@H]1O,Potency,[1],inactive
same,Potency,[2],inactive
same,Potency,[3],inactive
N#CC1C(=O)N=C(c2cc(Cl)ccc2O)C=C1c1cc(OCc2ccccc2)cc(OCc2ccccc2)c1 (centres undefined),Potency,[1],inactive
same,Potency,[2],inactive
same,Potency,[3],inactive
OC[C@H]1O[C@@H](OC[C@H]2O[C@@H](OCc3ccccc3)[C@H](O)[C@@H](O)[C@@H]2O)[C@H](O)[C@@H](O)[C@@H]1O,Potency,[1],inactive
same,Potency,[2],inactive
same,Potency,[3],inactive
COC(=O)C1=C[C@@H](O)[C@@H](O)[C@H](O[C@@H]2O[C@H](CO)[C@@H](O)[C@H](O)[C@H]2OC(=O)/C=C/c2ccccc2)C1,Potency,[1],inactive
same,Potency,[2],inactive
same,Potency,[3],inactive
CC1CCC2C(C)(C)[C@H](O)CC[C@]2(C)C12Cc1c(O)cc3c(c1O2)CN(C(CCC(=O)O)C(=O)O)C3=O (some centres undefined),Potency,[1],inactive
same,Potency,[2],inactive
same,Potency,[3],inactive
COc1cc(C[C@@]2(O)CO[C@@H](c3ccc(O[C@@H]4O[C@H](CO)[C@@H](O)[C@H](O)[C@H]4O)c(OC)c3)[C@H]2CO)ccc1O,Potency,[1],inactive
same,Potency,[2],inactive
same,Potency,[3],inactive

# — PubChem BioAssay (NCATS)
